According to PubChem BioAssay (Tox21):
“And” between values parts separate entries of the source, which are not always exact repeats. Equal values may be shown once. Results filed as inconclusive are left out. Entries that show only a call come without a potency. More than one record can exist for a structure, and the calls need not agree. The source made the active and inactive calls. Unless noted, calls follow the shape of the dose curve; as a rule, active = well fitted curve in the direction sought with a large enough effect in the repeat runs; inconclusive = weak or mixed curves; inactive = no such curve, though single readings can be large; an effect the other way counts as inactive or inconclusive.

Columns and labels:
[1] = qHTS assay to identify small molecule antagonists of the thyroid receptor (TR) signaling pathway - cell viability counter screen (AID 743064); also: nearly all actives have a fitted effect of over 50% in size; also: potency is read from the fitted curve at half-maximal effect
In short: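 Compounds were tested on GH3.TRE-Luc cells in the presence of T3 at 1 nM final. Following 23.5 h at 37 °C, cell viability was quantified by CellTiter-Fluor.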

[2] = qHTS assay to identify small molecule antagonists of the thyroid receptor (TR) signaling pathway (AID 743065); also: nearly all actives have a fitted effect of over 55% in size; also: potency is read from the fitted curve at half-maximal effect
In short: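 Antagonism measured as loss of luciferase signal in GH3 cells stably carrying a TRE-luciferase reporter, co-treated with compound and T3 (1 nM final) for 23.5 h at 37 C. Viability was read in the same well by CellTiter-Fluor.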

[3] = tested on: thyroid hormone receptor (rat, GH3 cells); assay: qHTS assay to identify small molecule agonists of the thyroid receptor (TR) signaling pathway (AID 743066; calls by dose curve; also: potency is read from the fitted curve at half-maximal effect)
[4] = qHTS assay to identify small molecule antagonists of the estrogen receptor alpha (ER-alpha) signaling pathway - cell viability counter screen (AID 743074; calls by dose curve;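 also: HEK293 cells carrying ER-alpha-UAS-bla reporter stimulated with 17beta-estradiol; nearly all actives have a fitted effect of over 45% in size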; also: potency is read from the fitted curve at half-maximal effect)
[5] = qHTS assay to identify small molecule antagonists of the estrogen receptor alpha (ER-alpha) signaling pathway using the BG1 cell line - cell viability counter screen (AID 743081);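 also: compound given together with 17beta-estradiol as the ER stimulus; nearly all actives have a fitted effect of over 45% in size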; also: potency is read from the fitted curve at half-maximal effect
Aromatase (Homo sapiens) = Aromatase (Homo sapiens) (UniProt P11511); assay: qHTS assay to identify aromatase inhibitors (AID 743083); also: nearly all actives have a fitted effect of over 55% in size; also: potency is read from the fitted curve at half-maximal effect
[6] = molecular target: Estrogen receptor (Homo sapiens) (UniProt P03372); assay: qHTS assay to identify small molecule antagonists of the estrogen receptor alpha (ER-alpha) signaling pathway (AID 743069; active = well fitted curve in the direction sought with a large enough effect in the signal ratio in the repeat runs, not every such curve was filed as active; the % refers to the signal ratio)
In short: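 Compound effects are measured against 17beta-estradiol stimulation in HEK293 cells with a UAS-controlled beta-lactamase reporter for ER-alpha. Exposure lasts 18 hr at 37C; LiveBLAzer B/G FRET substrate follows for 2 hr at room temperature.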

[7] = molecular target: Estrogen receptor (Homo sapiens) (UniProt P03372); assay: qHTS assay to identify small molecule agonists of the estrogen receptor alpha (ER-alpha) signaling pathway (AID 743075; calls by dose curve; also: potency is read from the fitted curve at half-maximal effect)
[8] = molecular target: Estrogen receptor (Homo sapiens) (UniProt P03372); assay: qHTS assay to identify small molecule agonists of the estrogen receptor alpha (ER-alpha) signaling pathway using the BG1 cell line (AID 743079); also: nearly all actives have a fitted effect of over 20% in size; also: potency is read from the fitted curve at half-maximal effect
[9] = qHTS assay to identify small molecule antagonists of the estrogen receptor alpha (ER-alpha) signaling pathway using the BG1 cell line (AID 743080; calls by dose curve;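 also: BG1 cells stimulated with 17beta-estradiol alongside compound; nearly all actives have a fitted effect of over 25% in size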); settings: BG1Luc4E2 ERE-luciferase antagonist mode, luminescence; activity change, negative = inhibition: at 70.3 µM (top of the series)
In short: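 Quantitative HTS on the Tox21 10K library: BG1 cells with endogenous ER-alpha and ERE-luciferase reporter, 17beta-estradiol stimulation, 21.5 h compound exposure, luminescence endpoint with parallel fluorescence cytotoxicity counter-read.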

Chain of Aromatase (Homo sapiens) (P11511 whole entry, looked up): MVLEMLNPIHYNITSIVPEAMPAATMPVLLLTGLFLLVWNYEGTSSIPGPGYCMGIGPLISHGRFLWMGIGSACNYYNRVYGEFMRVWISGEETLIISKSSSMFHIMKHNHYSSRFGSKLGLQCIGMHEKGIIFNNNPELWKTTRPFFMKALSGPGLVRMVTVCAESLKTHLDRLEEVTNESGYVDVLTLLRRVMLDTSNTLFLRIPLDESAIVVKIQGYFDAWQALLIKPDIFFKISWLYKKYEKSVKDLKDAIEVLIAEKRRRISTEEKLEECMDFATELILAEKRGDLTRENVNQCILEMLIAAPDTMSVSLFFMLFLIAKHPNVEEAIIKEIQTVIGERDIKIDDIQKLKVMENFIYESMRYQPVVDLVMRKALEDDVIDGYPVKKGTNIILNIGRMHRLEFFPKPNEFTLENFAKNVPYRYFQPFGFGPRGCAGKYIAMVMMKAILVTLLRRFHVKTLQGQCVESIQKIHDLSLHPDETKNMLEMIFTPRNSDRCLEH
Chain of Estrogen receptor (Homo sapiens) (P03372 whole entry, looked up): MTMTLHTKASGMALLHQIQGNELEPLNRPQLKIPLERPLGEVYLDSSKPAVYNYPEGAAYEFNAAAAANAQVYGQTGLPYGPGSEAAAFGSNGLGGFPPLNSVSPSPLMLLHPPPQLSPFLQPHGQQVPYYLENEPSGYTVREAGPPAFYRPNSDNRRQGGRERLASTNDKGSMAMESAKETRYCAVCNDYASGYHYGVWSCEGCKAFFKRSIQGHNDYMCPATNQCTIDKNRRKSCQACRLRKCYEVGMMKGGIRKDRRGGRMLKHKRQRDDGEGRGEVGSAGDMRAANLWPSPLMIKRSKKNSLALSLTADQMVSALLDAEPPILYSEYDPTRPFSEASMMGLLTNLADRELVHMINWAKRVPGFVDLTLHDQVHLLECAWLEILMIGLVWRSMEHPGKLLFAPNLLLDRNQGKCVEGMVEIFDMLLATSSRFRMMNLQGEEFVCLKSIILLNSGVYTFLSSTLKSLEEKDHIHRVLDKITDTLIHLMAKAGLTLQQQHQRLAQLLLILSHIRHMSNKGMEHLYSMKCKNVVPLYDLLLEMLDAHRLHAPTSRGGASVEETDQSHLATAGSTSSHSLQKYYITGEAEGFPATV

SMILES | Potency [1] | Potency [2] | Potency [3] | Potency [4] | Potency [5] | Potency (Aromatase (Homo sapiens)) | Potency [6] | Potency [7] | Potency [8] | Potency [9]
CCCC[P+](CCCC)(CCCC)CCCC | inactive | inactive | inactive | inactive | inactive | inactive |  |  |  | 
O=C1NC(=O)C(c2ccccc2)(c2ccccc2)N1 | inactive | inactive | inactive | inactive | inactive | inactive |  |  |  | 
CN1[C@@H]2CC(OC(=O)[C@H](CO)c3ccccc3)C[C@H]1[C@@H]1O[C@@H]12 (stereo partly drawn) | inactive |  | inactive | inactive | inactive |  | inactive | inactive | inactive and 23.7 µM (active) and 48.6 µM (active) | inactive
C1CCC(C(CC2CCCCN2)C2CCCCC2)CC1 (stereo not drawn) | 4.73 µM (active) | 5.96 µM (active) |  | 21.3 µM (active) |  |  |  |  |  | 
CNNCc1ccc(C(=O)NC(C)C)cc1 | inactive | inactive | inactive | inactive | inactive | inactive |  |  |  | 
CCCCC(CC)C(=O)O (stereo not drawn) | inactive | inactive | inactive | inactive | inactive | inactive |  |  |  | 
CCCCCCCCCCCC[N+](C)(C)Cc1ccccc1 | 5.96 µM (active) and 12 µM (active) and 14.9 µM (active) | 5.31 µM (active) and 9.5 µM (active) and 11.8 µM (active) | inactive | 10.7 µM (active) and 24.1 µM (active) and 26.7 µM (active) | inactive and 74.5 µM (active) | 29.8 µM (active) and 42.4 µM (active) and 37.4 µM (active) |  |  |  | 
CC(=O)CC(c1ccccc1)c1c(O)c2ccccc2oc1=O (stereo not drawn) | inactive | inactive | inactive | inactive | inactive |  |  |  |  | 
CCCCNC(=O)NS(=O)(=O)c1ccc(C)cc1 | inactive | inactive | inactive | inactive | inactive | inactive |  |  |  | 
C=C1CC[C@H](O)C/C1=C\C=C1/CCC[C@]2(C)[C@@H]([C@H](C)CCCC(C)C)CC[C@@H]12 | 26.6 µM (active) and 48.1 µM (active) | 21.1 µM (active) and 30.4 µM (active) |  | inactive | inactive | inactive |  | inactive | inactive | inactive
OC[C@H]1O[C@H](O[C@]2(CCl)O[C@H](CCl)[C@@H](O)[C@@H]2O)[C@H](O)[C@@H](O)[C@H]1Cl | inactive | inactive | inactive | inactive | inactive | inactive |  |  |  | 
NS(=O)(=O)O | inactive | inactive | inactive | inactive | inactive | inactive |  |  |  | 
Cc1cc(C)nc(NS(=O)(=O)c2ccc(N)cc2)n1 | inactive | inactive | inactive and 69.4 µM (active) | inactive | inactive | inactive |  |  |  | 
CN[C@H]1CC[C@@H](c2ccc(Cl)c(Cl)c2)c2ccccc21 | 9.44 µM (active) | 6.68 µM (active) |  |  | inactive |  |  | inactive |  | 
CCCCOC(=O)c1ccc(O)cc1 | inactive | inactive | inactive | inactive | inactive | inactive |  |  |  | 
F[B-](F)(F)F | inactive | inactive | inactive | inactive | inactive | inactive |  |  |  | 
O=C1c2c(O)cccc2Cc2cccc(O)c21 | inactive | inactive | inactive | inactive | inactive | inactive |  |  |  | 
CCCCCCc1ccc(O)cc1O | 54.6 µM (active) and 54.5 µM (active) | 61.3 µM (active) | inactive | inactive | inactive | inactive and 61.1 µM (active) |  |  |  | 
C/C=C/C=C/C(=O)O | inactive | inactive | inactive | inactive | inactive | inactive |  |  |  | 
Nc1ccc(S(N)(=O)=O)cc1 | inactive | inactive | inactive and 9.74 µM (active) | inactive | inactive | inactive |  |  |  | 
Cc1cn([C@H]2C=C[C@@H](CO)O2)c(=O)[nH]c1=O | inactive | inactive | inactive | inactive | inactive | inactive |  |  |  | 
CC1(C)O[C@@H]2C[C@H]3[C@@H]4CCC5=CC(=O)C=C[C@]5(C)[C@@]4(F)[C@@H](O)C[C@]3(C)[C@]2(C(=O)CO)O1 | inactive | inactive | inactive | inactive | inactive | inactive |  |  |  | 
COc1ccc2cc(S(=O)(=O)N[C@H](CC(=O)N[C@H](Cc3ccc(CN4[C@H](C)CCC[C@@H]4C)cc3)C(=O)N(C)C(C)C)c3ccc4c(c3)OCO4)ccc2c1 | 2.58 µM (active) | 3.65 µM (active) |  | 52 µM (active) | 9.17 µM (active) | 46 µM (active) | inactive |  |  | 
Nc1c(N=Nc2ccc(-c3ccc(N=Nc4cc(S(=O)(=O)O)c5ccccc5c4N)cc3)cc2)cc(S(=O)(=O)O)c2ccccc12 | 16.8 µM (active) and 27.3 µM (active) | 10.6 µM (active) and 30.6 µM (active) | inactive | inactive | 13.3 µM (active) and 24.3 µM (active) |  |  |  |  | 
COc1cccc(O)c1O | inactive |  | inactive | inactive |  | 35.7 µM (active) |  | 50.7 µM [activator] (active) | inactive | inactive
